Assay results: PubChem BioAssay (NCI)
This is part of a sample that, as a whole, favours compounds with a hit. Of some 83,000 tested, about 20% had one in any assay.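 How to read the values: 0–100, growth inhibition (40 = 60% inhibited); 0, no net growth; -100 to 0, cell death (-40 = 40% of starting cells died; -100 = all dead).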 Activity calls are given as the source filed them. Rule for the calls: active = growth percent below 10; inactive = the rest.

Columns and labels:
Test in all cases: NCI-60 one-dose screen, 48 h (100 = growth as untreated, 0 = no growth, -100 = all killed)
Details in all cases: 10 µM unless noted
NCI-H23 lung = test system: NCI-H23 lung
NCI-H226 lung = test system: NCI-H226 lung
NCI-H322M lung = test system: NCI-H322M lung
HOP-62 NSCLC = test system: HOP-62 NSCLC
NCI-H460 lung = test system: NCI-H460 lung
NCI-H522 lung = test system: NCI-H522 lung
A549/ATCC NSCLC = test system: A549/ATCC NSCLC
786-0 renal = test system: 786-0 renal
COLO 205 colon = test system: COLO 205 colon
DU-145 prostate = test system: DU-145 prostate
K-562 leukemia = test system: K-562 leukemia
MALME-3M melanoma = test system: MALME-3M melanoma
MDA-MB-231 breast = test system: MDA-MB-231 breast
RXF 393 renal = test system: RXF 393 renal
SF-268 CNS = test system: SF-268 CNS
SF-295 CNS = test system: SF-295 CNS
SF-539 CNS = test system: SF-539 CNS
UACC-257 melanoma = test system: UACC-257 melanoma
M14 melanoma = test system: M14 melanoma

Measured: growth

CN(C)c1nc(-c2cccs2)n2nc(-c3ccco3)cc2n1
inactive: NCI-H23 lung 87.2% | NCI-H226 lung 90.2% | NCI-H322M lung 106% | HOP-62 NSCLC 106% | NCI-H460 lung 98.4% | NCI-H522 lung 96.2% | A549/ATCC NSCLC 101% | 786-0 renal 96.1% | COLO 205 colon 126% | DU-145 prostate 116% | K-562 leukemia 106% | MALME-3M melanoma 121% | MDA-MB-231 breast 82.6% | RXF 393 renal 83.7% | SF-268 CNS 104% | SF-295 CNS 106% | SF-539 CNS 93.6% | UACC-257 melanoma 113% | M14 melanoma 98%

NC(CCC(=O)NC(CS)C(=O)NCC(=O)O)C(=O)O (centres undefined)
active: RXF 393 renal -24.6%
inactive: NCI-H23 lung 108% | NCI-H226 lung 101% | NCI-H322M lung 126% | HOP-62 NSCLC 103% | NCI-H460 lung 106% | NCI-H522 lung 98.3% | A549/ATCC NSCLC 94.2% | 786-0 renal 109% | COLO 205 colon 104% | DU-145 prostate 112% | K-562 leukemia 84.2% | MALME-3M melanoma 122% | MDA-MB-231 breast 117% | SF-268 CNS 103% | SF-295 CNS 104% | SF-539 CNS 105% | UACC-257 melanoma 101% | M14 melanoma 108%

C#Cc1cccc(Nc2nc3cc([N+](=O)[O-])ccc3nc2Nc2ccc(O)cc2)c1
inactive: NCI-H226 lung 50.3% | NCI-H322M lung 16.8% | HOP-62 NSCLC 21.4% | A549/ATCC NSCLC 11.3% | DU-145 prostate 23.3% | MALME-3M melanoma 51.2% | RXF 393 renal 54.8% | SF-268 CNS 27.3% | SF-539 CNS 21.8% | UACC-257 melanoma 25.9%
active: NCI-H23 lung 9.92% | NCI-H460 lung -24% | NCI-H522 lung -53.6% | 786-0 renal -11.7% | COLO 205 colon -49.9% | K-562 leukemia -30% | MDA-MB-231 breast -48.2% | SF-295 CNS 1.66% | M14 melanoma -52.5%

Clc1ccc(-c2cnc3nonc3n2)s1
inactive: NCI-H23 lung 74.3% | NCI-H226 lung 100% | NCI-H322M lung 96.6% | HOP-62 NSCLC 84.5% | NCI-H460 lung 92.6% | NCI-H522 lung 53.5% | A549/ATCC NSCLC 85% | 786-0 renal 86.1% | COLO 205 colon 67.6% | DU-145 prostate 89.7% | K-562 leukemia 41.7% | MALME-3M melanoma 83% | MDA-MB-231 breast 85.2% | RXF 393 renal 109% | SF-268 CNS 82.7% | SF-295 CNS 92.8% | SF-539 CNS 97.5% | UACC-257 melanoma 64.4% | M14 melanoma 86.6%

CNC1=C([N+](=O)[O-])C(c2ccccc2O)C(C#N)=C(c2cccs2)O1 (centres undefined)
inactive: NCI-H23 lung 99.1% | NCI-H226 lung 97.5% | NCI-H322M lung 98.6% | HOP-62 NSCLC 88% | NCI-H460 lung 105% | A549/ATCC NSCLC 99.7% | 786-0 renal 93.2% | COLO 205 colon 101% | DU-145 prostate 103% | K-562 leukemia 63.8% | MALME-3M melanoma 52.8% | MDA-MB-231 breast 93.8% | RXF 393 renal 89.7% | SF-268 CNS 96.3% | SF-295 CNS 102% | SF-539 CNS 95.6% | UACC-257 melanoma 78.3% | M14 melanoma 93.4%
active: NCI-H522 lung 7.12%

O=C(Nc1cccc(C2=NCCN2)c1)c1ccc(N=Nc2ccc(C(=O)Nc3cccc(C4=NCCN4)c3)cc2)cc1
inactive: NCI-H23 lung 44.3% | NCI-H226 lung 81.5% | NCI-H322M lung 64.7% | HOP-62 NSCLC 42.3% | NCI-H460 lung 41.9% | NCI-H522 lung 36.2% | A549/ATCC NSCLC 33.9% | 786-0 renal 69.2% | COLO 205 colon 64.5% | DU-145 prostate 59.1% | K-562 leukemia 51.8% | MALME-3M melanoma 29.7% | MDA-MB-231 breast 73.1% | RXF 393 renal 105% | SF-268 CNS 54.2% | SF-295 CNS 82.4% | SF-539 CNS 74% | UACC-257 melanoma 55.4% | M14 melanoma 64.9%

CC(C)N(C(=S)SSC(=S)N(C(C)C)C(C)C)C(C)C
inactive: NCI-H23 lung 101% | NCI-H226 lung 109% | NCI-H322M lung 108% | HOP-62 NSCLC 104% | NCI-H460 lung 110% | NCI-H522 lung 75.7% | A549/ATCC NSCLC 95.9% | 786-0 renal 101% | COLO 205 colon 112% | DU-145 prostate 109% | K-562 leukemia 73.3% | MALME-3M melanoma 101% | MDA-MB-231 breast 119% | RXF 393 renal 120% | SF-268 CNS 103% | SF-295 CNS 101% | SF-539 CNS 108% | UACC-257 melanoma 93.4% | M14 melanoma 101%

O=C(/C=C/c1ccccc1Br)c1cccc(OCCCCOc2cccc(C(=O)/C=C/c3ccccc3Br)c2)c1
inactive: NCI-H23 lung 89.3% | NCI-H226 lung 89.9% | NCI-H322M lung 98.8% | HOP-62 NSCLC 103% | NCI-H460 lung 95.5% | NCI-H522 lung 90.7% | A549/ATCC NSCLC 87.7% | 786-0 renal 104% | COLO 205 colon 103% | DU-145 prostate 104% | K-562 leukemia 94.6% | MALME-3M melanoma 99.6% | MDA-MB-231 breast 104% | RXF 393 renal 96.9% | SF-268 CNS 101% | SF-295 CNS 95.5% | SF-539 CNS 102% | UACC-257 melanoma 94.1% | M14 melanoma 88%

COc1cnc2c(c1)C(=O)c1c-2n(CCCNC(C)C)c(=O)c2cc(Cl)ccc12
active: NCI-H23 lung -64.5% | NCI-H322M lung -35.7% | HOP-62 NSCLC -88.4% | NCI-H460 lung -82.9% | NCI-H522 lung -79.8% | A549/ATCC NSCLC -84% | 786-0 renal -96.3% | COLO 205 colon -89.8% | DU-145 prostate -78.4% | K-562 leukemia -80% | MALME-3M melanoma -73.4% | MDA-MB-231 breast -79.7% | RXF 393 renal -77.1% | SF-268 CNS -64.2% | SF-295 CNS -77.3% | SF-539 CNS -97.3% | M14 melanoma -83.4%
inactive: NCI-H226 lung 25.5% | UACC-257 melanoma 48.2%

O=C(Nc1ccncc1)C(=O)c1cn(S(=O)(=O)c2cccc(Cl)c2F)c2ccccc12
inactive: NCI-H23 lung 63.7% | NCI-H226 lung 75% | NCI-H322M lung 96.7% | HOP-62 NSCLC 89.6% | NCI-H460 lung 90% | NCI-H522 lung 35.2% | A549/ATCC NSCLC 82.8% | 786-0 renal 77.3% | COLO 205 colon 106% | DU-145 prostate 96.9% | K-562 leukemia 23.9% | MALME-3M melanoma 53.7% | MDA-MB-231 breast 78.2% | RXF 393 renal 92.5% | SF-268 CNS 80.6% | SF-295 CNS 67.9% | SF-539 CNS 83.2% | UACC-257 melanoma 89.6% | M14 melanoma 59.2%

O=C(c1ccccc1)C1OC1C(=O)c1ccccc1 (centres undefined)
active: NCI-H23 lung 3.63% | NCI-H522 lung 8.93% | DU-145 prostate 1.5% | K-562 leukemia 9.28% | RXF 393 renal 2.72%
inactive: NCI-H226 lung 61.1% | NCI-H322M lung 75.4% | HOP-62 NSCLC 21% | NCI-H460 lung 64.1% | A549/ATCC NSCLC 70.4% | 786-0 renal 15.1% | COLO 205 colon 27.6% | MALME-3M melanoma 30.5% | MDA-MB-231 breast 25.9% | SF-268 CNS 39.5% | SF-295 CNS 72.8% | SF-539 CNS 24.5% | UACC-257 melanoma 40.2% | M14 melanoma 17.3%

CC[C@H](C)[C@H](N)C(=O)O
inactive: NCI-H23 lung 111% | NCI-H226 lung 96.5% | NCI-H322M lung 96.9% | HOP-62 NSCLC 102% | NCI-H460 lung 108% | NCI-H522 lung 101% | A549/ATCC NSCLC 103% | 786-0 renal 112% | COLO 205 colon 103% | DU-145 prostate 106% | K-562 leukemia 122% | MALME-3M melanoma 103% | MDA-MB-231 breast 97.7% | RXF 393 renal 96.8% | SF-268 CNS 105% | SF-295 CNS 104% | SF-539 CNS 100% | UACC-257 melanoma 119% | M14 melanoma 105%

CCN1C(=O)/C(=C/N2N=C(c3ccc(Cl)cc3)CC2c2ccc(OC)cc2)SC1=S (centres undefined)
inactive: NCI-H23 lung 98.3% | NCI-H226 lung 93% | NCI-H322M lung 89% | HOP-62 NSCLC 96% | NCI-H460 lung 99.7% | NCI-H522 lung 70.4% | A549/ATCC NSCLC 74.3% | 786-0 renal 76.4% | COLO 205 colon 99.7% | DU-145 prostate 108% | K-562 leukemia 77.8% | MALME-3M melanoma 108% | MDA-MB-231 breast 87.2% | RXF 393 renal 91.9% | SF-268 CNS 95.2% | SF-295 CNS 89.6% | SF-539 CNS 88% | UACC-257 melanoma 89.3% | M14 melanoma 92.3%

Nc1c(C(=O)Nc2ccccc2)sc2nc3c(cc12)C(=O)CCC3
inactive: NCI-H23 lung 39.5% | NCI-H226 lung 68% | NCI-H322M lung 67.1% | HOP-62 NSCLC 39.9% | NCI-H460 lung 12.9% | A549/ATCC NSCLC 19.7% | 786-0 renal 36.2% | K-562 leukemia 17.1% | MALME-3M melanoma 76.2% | MDA-MB-231 breast 52.1% | SF-268 CNS 53.4% | UACC-257 melanoma 52.8%
active: NCI-H522 lung -33.8% | COLO 205 colon -18.4% | DU-145 prostate 0.618% | RXF 393 renal -9.9% | SF-295 CNS -12.4% | SF-539 CNS 0.845% | M14 melanoma 1.11%

COc1cc(OC)c(Cl)cc1N
inactive: NCI-H23 lung 105% | NCI-H226 lung 108% | NCI-H322M lung 110% | HOP-62 NSCLC 104% | NCI-H460 lung 103% | NCI-H522 lung 94.8% | A549/ATCC NSCLC 105% | 786-0 renal 111% | COLO 205 colon 115% | DU-145 prostate 114% | K-562 leukemia 95.5% | MALME-3M melanoma 134% | MDA-MB-231 breast 94.8% | RXF 393 renal 110% | SF-268 CNS 104% | SF-295 CNS 135% | SF-539 CNS 95.4% | UACC-257 melanoma 111% | M14 melanoma 115%

CCCCCN(CCCCC)C(=O)C(CCC(=O)O)NC(=O)c1ccc(Cl)c(Cl)c1 (centres undefined)
inactive: NCI-H23 lung 105% | NCI-H226 lung 92.6% | NCI-H322M lung 102% | HOP-62 NSCLC 102% | NCI-H460 lung 106% | NCI-H522 lung 110% | A549/ATCC NSCLC 85% | 786-0 renal 106% | COLO 205 colon 120% | DU-145 prostate 113% | K-562 leukemia 115% | MALME-3M melanoma 104% | MDA-MB-231 breast 88.1% | RXF 393 renal 106% | SF-268 CNS 110% | SF-295 CNS 110% | SF-539 CNS 113% | UACC-257 melanoma 111% | M14 melanoma 109%
